Out of some 310,000 compounds screened, about 14,000 (4.5%) showed an effect of 50% or more. Effects have a minus sign here. The entries come from a sample that favours strong results as a whole.
What follows are compounds tested against human ether-à-go-go-related gene (hERG) potassium channel (human, UniProt Q12809) (assay: primary screen, population patch clamp on CHO cells stably expressing hERG; higher = less effect of the substance).
Chain of human ether-à-go-go-related gene (hERG) potassium channel (Q12809 whole entry, looked up): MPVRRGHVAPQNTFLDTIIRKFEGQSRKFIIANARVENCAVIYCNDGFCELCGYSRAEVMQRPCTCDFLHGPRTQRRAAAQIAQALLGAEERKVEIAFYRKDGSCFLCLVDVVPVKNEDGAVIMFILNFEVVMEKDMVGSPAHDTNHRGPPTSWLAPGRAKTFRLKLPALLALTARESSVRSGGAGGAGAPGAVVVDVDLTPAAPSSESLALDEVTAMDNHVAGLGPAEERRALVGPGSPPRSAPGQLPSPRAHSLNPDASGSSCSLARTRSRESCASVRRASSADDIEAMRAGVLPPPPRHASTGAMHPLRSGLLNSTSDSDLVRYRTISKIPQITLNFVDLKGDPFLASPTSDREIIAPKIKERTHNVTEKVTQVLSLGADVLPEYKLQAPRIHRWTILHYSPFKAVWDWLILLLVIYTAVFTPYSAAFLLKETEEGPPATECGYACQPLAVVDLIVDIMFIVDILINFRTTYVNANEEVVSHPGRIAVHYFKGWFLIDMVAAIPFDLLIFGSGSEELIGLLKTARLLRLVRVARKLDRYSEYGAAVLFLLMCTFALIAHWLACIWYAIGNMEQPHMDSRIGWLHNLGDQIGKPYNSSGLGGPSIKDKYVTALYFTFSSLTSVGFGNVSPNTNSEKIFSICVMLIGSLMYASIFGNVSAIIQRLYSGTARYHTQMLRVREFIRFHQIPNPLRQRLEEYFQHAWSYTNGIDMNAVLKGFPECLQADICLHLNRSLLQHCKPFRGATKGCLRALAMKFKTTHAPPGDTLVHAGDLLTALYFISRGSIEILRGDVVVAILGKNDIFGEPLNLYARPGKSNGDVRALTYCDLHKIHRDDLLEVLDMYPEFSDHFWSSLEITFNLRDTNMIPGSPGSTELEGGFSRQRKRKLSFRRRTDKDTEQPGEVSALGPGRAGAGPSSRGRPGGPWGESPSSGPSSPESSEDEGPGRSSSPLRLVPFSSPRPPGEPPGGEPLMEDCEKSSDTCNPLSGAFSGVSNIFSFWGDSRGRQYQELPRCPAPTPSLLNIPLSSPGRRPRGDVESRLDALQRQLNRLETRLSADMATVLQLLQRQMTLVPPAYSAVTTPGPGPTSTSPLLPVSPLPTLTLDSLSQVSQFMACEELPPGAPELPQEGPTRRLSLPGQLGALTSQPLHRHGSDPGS
For CC(C)CC(NC(=O)CCC(=O)OCC(=O)[C@@]1(O)CCC2[C@@H]3CCC4=CC(=O)C=C[C@]4(C)C3[C@@H](O)C[C@@]21C)C(=O)O (stereo partly drawn), the “hERG current change (%, negative = inhibition) at 10uM” value was 0.23%.
With NC(=O)CCCn1c(C(=O)c2ccc(Cl)cc2)c2ccc(C(F)(F)F)cc2[n+]1[O-] the “hERG current change (%, negative = inhibition) at 10uM” value was -77.9%.
Cc1c(CN(C)C)c2c(n1Cc1ccccc1)C(=O)c1ccc(Br)cc1-2.Cl was tested, and the “hERG current change (%, negative = inhibition) at 10uM” value was -74.5%.
In the case of CCc1c(C)nc(N)n2c(SCC(=O)Nc3ccccc3)nnc12, the “hERG current change (%, negative = inhibition) at 10uM” value is reported as 12.5%.
For COC(=O)c1cc(S(=O)(=O)NCC2CCN(Cc3ccc(F)cc3)CC2)c[nH]1, the “hERG current change (%, negative = inhibition) at 10uM” value was -57%.
Cc1ccc(OCCSc2nnc(NC(=O)c3ccco3)s2)cc1 was tested, and the “hERG current change (%, negative = inhibition) at 10uM” value was -1.66%.
For Cc1ccn2c(=O)c(NC(=O)c3cccc4ccccc34)c(C)nc2c1, the “hERG current change (%, negative = inhibition) at 10uM” value was -1.31%.
With Cc1cccc2cc3ccccc3nc12 the “hERG current change (%, negative = inhibition) at 10uM” value was 4.66%.
For O=C(CCS(=O)(=O)c1cccc2nonc12)Nc1ccc(Br)cc1, the “hERG current change (%, negative = inhibition) at 10uM” value was 7.91%.
For CCOc1ccc(-n2c(SCC(=O)NC)nnc2-c2ccco2)cc1, the “hERG current change (%, negative = inhibition) at 10uM” value was -27.5%.
In the case of CC(O)c1nc2ccccc2n1Cc1ccc([N+](=O)[O-])cc1 (stereo not drawn), the “hERG current change (%, negative = inhibition) at 10uM” value is reported as -73.4%.
With COc1ccc(Nc2c3c(nc4ccc(C)cc24)CCC3)cc1.Cl the “hERG current change (%, negative = inhibition) at 10uM” value was -78.3%.
With c1ccc(-n2ncc3c(N4CCCC4)ncnc32)cc1 the “hERG current change (%, negative = inhibition) at 10uM” value was -8.17%.
For COc1ccc(-c2oc3ncnc(NCCCN(C)C)c3c2-c2ccc(OC)cc2)cc1, the “hERG current change (%, negative = inhibition) at 10uM” value was -60.2%.
For O=C(CN1C(=O)NC2(CCCc3ccccc32)C1=O)c1ccc(Br)cc1 (stereo not drawn), the “hERG current change (%, negative = inhibition) at 10uM” value was -20.4%.
In the case of CCOc1ccc(NS(=O)(=O)c2ccc(C(=O)NCC3(N4CCCCC4)CCCCC3)cc2)cc1, the “hERG current change (%, negative = inhibition) at 10uM” value is reported as -11%.
In the case of COc1ccccc1N1CCN(C(=O)C(CC(C)C)NC(=O)C2CCCCC2)CC1 (stereo not drawn), the “hERG current change (%, negative = inhibition) at 10uM” value is reported as -16.6%.
O=C(NCCN1C(=O)S/C(=C\c2ccccc2F)C1=O)C1CCN(S(=O)(=O)c2cccs2)CC1 was tested, and the “hERG current change (%, negative = inhibition) at 10uM” value was -57.2%.
For NC(=O)c1cccc([N+](=O)[O-])c1, the “hERG current change (%, negative = inhibition) at 10uM” value was 5.64%.
For NNC(=O)c1sc2nc(N3CCOCC3)c3c(c2c1N)CCCC3, the “hERG current change (%, negative = inhibition) at 10uM” value was 11%.
Cc1ccccc1NC1=NCC(c2ccc([N+](=O)[O-])cc2)S1 (stereo not drawn) was tested, and the “hERG current change (%, negative = inhibition) at 10uM” value was -44.9%.
In the case of CC(C)CN(C(=O)COC(=O)c1ccc2c(c1)NC(=O)CS2)C1CCS(=O)(=O)C1 (stereo not drawn), the “hERG current change (%, negative = inhibition) at 10uM” value is reported as 13.1%.
For Cc1ccc(C(=O)NNC(=O)C(C)Oc2ccc3ccccc3c2)o1 (stereo not drawn), the “hERG current change (%, negative = inhibition) at 10uM” value was -13.2%.
In the case of COc1cccc(NC(=O)CN(C)C(=O)CSCc2nc3scc(-c4cccs4)c3c(=O)[nH]2)c1, the “hERG current change (%, negative = inhibition) at 10uM” value is reported as -16.2%.
In the case of COc1ccccc1CNC(=O)CNC(=O)[C@@H]1Cc2ccccc2CN1, the “hERG current change (%, negative = inhibition) at 10uM” value is reported as 1.14%.
COc1cccc(C(=O)Nc2ccc(NC(=O)c3ccco3)cn2)c1 was tested, and the “hERG current change (%, negative = inhibition) at 10uM” value was -15.1%.
With CCCCNc1nc(Nc2ccc(C)c(Cl)c2)c2cnn(C)c2n1 the “hERG current change (%, negative = inhibition) at 10uM” value was 15.3%.
Fc1ccc(CSc2nnc(CN3CCOCC3)n2-c2ccccc2)c(Cl)c1 was tested, and the “hERG current change (%, negative = inhibition) at 10uM” value was -24%.
CC[C@@]12C(=O)N(c3ccccc3)C(=O)N1[C@H](c1ccc(Br)cc1)[C@@H]1C(=O)N(C(C)(C)C)C(=O)[C@@H]12 was tested, and the “hERG current change (%, negative = inhibition) at 10uM” value was 4.22%.
In the case of Cc1cc(C(C)(C)C)n2nc(C)c(-c3ccccc3)c2n1, the “hERG current change (%, negative = inhibition) at 10uM” value is reported as 13.9%.
In the case of COc1ccc2nc(C)cc(NCc3cccc(C(F)(F)F)c3)c2c1, the “hERG current change (%, negative = inhibition) at 10uM” value is reported as -31.7%.
COc1ccc2nc(NC(=O)CSCc3c(C)noc3C)sc2c1 was tested, and the “hERG current change (%, negative = inhibition) at 10uM” value was 1.24%.
With O=c1c2oc3ccccc3c2ncn1Cc1ccc(Cl)cc1 the “hERG current change (%, negative = inhibition) at 10uM” value was 11.7%.
In the case of COc1cc(C(=O)N/N=C/c2coc3ccc(Cl)cc3c2=O)ccc1O, the “hERG current change (%, negative = inhibition) at 10uM” value is reported as 14.2%.
For COc1ccc(-n2c(C)cc(C)c(C(C)=O)c2=S)cc1, the “hERG current change (%, negative = inhibition) at 10uM” value was -2.39%.
In the case of CCOC(=O)C(CCCCCOc1ccccc1[N+](=O)[O-])C(=O)OCC, the “hERG current change (%, negative = inhibition) at 10uM” value is reported as -8.54%.
In the case of Cc1ccccc1NC(=O)N1CCN(C/C=C/c2ccccc2)CC1, the “hERG current change (%, negative = inhibition) at 10uM” value is reported as -22.7%.
COc1ccc(C2(C(=O)Nc3ccc(C)c(C)c3)CCOCC2)cc1 was tested, and the “hERG current change (%, negative = inhibition) at 10uM” value was 6.97%.
In the case of CNS(=O)(=O)c1cccc(C(=O)NCC2(N3CCOCC3)CCCCC2)c1, the “hERG current change (%, negative = inhibition) at 10uM” value is reported as 9.92%.
With Cc1ccc(NC(=O)c2nc(S(=O)(=O)Cc3ccccc3C)ncc2Cl)cc1C the “hERG current change (%, negative = inhibition) at 10uM” value was 2.81%.
In the case of CC(=O)c1ccc(N=Nc2c(C)[nH]n(-c3ccccc3)c2=O)cc1, the “hERG current change (%, negative = inhibition) at 10uM” value is reported as 8.59%.
In the case of COC(=O)C1CCN(Cc2nnc(-c3ccccc3)o2)CC1, the “hERG current change (%, negative = inhibition) at 10uM” value is reported as 16.1%.
In the case of COc1cc(NC(=O)C2CCC(CNc3c(N4CCC(C)CC4)c(=O)c3=O)CC2)cc(OC)c1 (stereo not drawn), the “hERG current change (%, negative = inhibition) at 10uM” value is reported as 16.7%.
With Cc1oc(-c2ccc(F)cc2F)nc1CN1C[C@@H]2C[C@@H](C1)c1cccc(=O)n1C2 the “hERG current change (%, negative = inhibition) at 10uM” value was -74.4%.
O=C(CN1CCN(S(=O)(=O)c2ccc(F)cc2)CC1)Nc1ccc2c(c1)OCO2 was tested, and the “hERG current change (%, negative = inhibition) at 10uM” value was -40.6%.
For Cc1nc2ccccc2n1/N=C/c1ccc([N+](=O)[O-])o1, the “hERG current change (%, negative = inhibition) at 10uM” value was -58.9%.
O=C(CCN1CCN(c2ccccc2)CC1)Nc1ccc(Cl)cc1 was tested, and the “hERG current change (%, negative = inhibition) at 10uM” value was -17.9%.
With COc1ccc(-c2cc3nc(C)c(CCC(=O)N4CCN(c5ccccn5)CC4)c(C)n3n2)c(OC)c1 the “hERG current change (%, negative = inhibition) at 10uM” value was -36%.
For CSc1ccc(CN2CCC(CO)(CCOc3ccccc3)CC2)cc1, the “hERG current change (%, negative = inhibition) at 10uM” value was -78.4%.
For CN(C)/C=N/C(=S)Nc1cc(Cl)cc(Cl)c1, the “hERG current change (%, negative = inhibition) at 10uM” value was 27.2%.
For CCN(CC)c1ccc(NC(=O)COc2ccc(N(C)S(=O)(=O)c3cccs3)cc2)cc1, the “hERG current change (%, negative = inhibition) at 10uM” value was 8.15%.
For O=C(c1cccc(S(=O)(=O)N2CCCC2)c1)N(Cc1ccco1)C1CCS(=O)(=O)C1 (stereo not drawn), the “hERG current change (%, negative = inhibition) at 10uM” value was -21.8%.
CC1CCN(C(=O)c2ccc(Br)c(S(=O)(=O)N3CCOCC3)c2)CC1 was tested, and the “hERG current change (%, negative = inhibition) at 10uM” value was -3.74%.
COc1ccc(-n2cnnc2SCC(=O)N2CCN(c3ccccc3)CC2)cc1 was tested, and the “hERG current change (%, negative = inhibition) at 10uM” value was -36.2%.
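Also: peak tail current of the secondary pulse compared with the same well before compound.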
